An excerpt weighted towards active compounds, which were near 2.8% of everything screened.
MITF TRPM1 inh = inhibitors of MITF-dependent TRPM1 promoter reporter, primary screen, cell-based, SK-MEL-5, single point, luciferase | SK-MEL-5 TRPM1 promoter luciferase, 24 h | inhibition, % at 12.5 µM | hit rate 0.83% among 330,000;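 active = mean inhibition across replicates of 60% or more, whatever share of single replicates reaches that level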
KKLEB cytotox = cytotoxicity in KKLEB CF airway cells, primary screen, cytotoxicity control for CF NF-kB inhibitor project, cell-based, uHTS, fluorescence assay plates. activity change (cytotoxicity), % at 5 µM. AID 602141, 2011. KKLEB CF airway cells viability, ATPlite luminescence, overnight; active compounds read low; cells stimulated with P. aeruginosa culture filtrate. hit rate 0.36% among 360,000;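 active = corrected activity change at or below -50% at 5 µM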
Peg3 prom inh = Peg3 promoter-driven luciferase inhibitors, primary screen, cell-based, HeLa, luciferase luminescence; inhibition, % at 20 µM; hit rate 1.7% among 360,000; AID 588405, 2011; HeLa PEG-Prom luciferase reporter, overnight;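 active = inhibition of at least 50% at 20 µM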
Shn3 inh set2 = reduction of Shn3 3'UTR firefly luciferase signal, primary screen, Schnurri-3 inhibitor project, cell-based, Clone20 osteoblasts, set 2; hit rate 0.52% among 360,000; AID 588674, 2011; Clone20 osteoblast Shn3 3'UTR firefly luciferase, 24 h; inhibition, % at 12.5 µM;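 active = mean inhibition of at least 75% with every replicate also reaching 75%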;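 note: 0% = median of neutral control wells and 100% = pilot-screen positive control compound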
CF NFkB block = inhibitors of PAF-induced NF-kB signaling, primary screen, cell-based, GFP fluorescence, uHTS; inhibition, % at 5 µM; KKLEB NF-kB-GFP reporter, GFP fluorescence overnight; hit rate 0.86% among 360,000;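 active = at least 50% inhibition at 5 µM, scaled per plate between neutral and stimulator controls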;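 note: PAF is a Pseudomonas aeruginosa culture filtrate used as stimulus; plate controls were PAF-stimulated DMSO wells for no effect and unstimulated DMSO wells for full effect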
HIF-2a block = HIF-2a reporter inhibitors, primary screen, luminescence, 786-0 RCC cells. 786-0 RCC cells HIF-2a reporter, luciferase luminescence, overnight. inhibition, % at 18.8 µM. hit rate 0.72% among 360,000. AID 624352, 2012;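 active = inhibition of the luminescence signal of 40% or more relative to plate controls, in a single-dose primary screen at 18.75 µM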
Numbers without * were called inactive; ? = inconclusive; nt = not tested or not shown.

SMILES	MITF TRPM1 inh	KKLEB cytotox	Peg3 prom inh	Shn3 inh set2	CF NFkB block	HIF-2a block
Cc1nc2ccc(C(=O)NCCc3c[nH]c4ccccc34)cn2c1N(C)C(=O)CCc1ccccc1	nt	1	14	-5	-7	13
CC(=O)c1cccc(NC(=O)Nc2ccc3c(c2)N(C)C(=O)CS3)c1	-5	-15	29	30	61*	-55
NC(COCc1ccccc1)c1csc(NC(=O)Nc2cccc(Cl)c2)n1 (stereo not drawn)	nt	-32	96*	6	17	5
Nc1ccc2c(c1)C(=NO)c1cc([N+](=O)[O-])ccc1-2	22	-7	44	11	31	-19
CN(C)CCNC(=O)/C(=C/c1ccc(-c2ccc(Cl)cc2Cl)o1)NC(=O)c1ccccc1	95*	-27	111*	-17	27	13
Cc1cc(N/C=C/C(=O)c2ccccc2)ccc1Br	-19	-31	-299	-33	5	-183
COc1ccc(S(=O)(=O)N2c3ccccc3OCC2C)cc1 (stereo not drawn)	21	-8	16	21	18	29
Cc1cc(C)c(C(=O)COc2cccnc2[N+](=O)[O-])cc1C	18	-2	31	6	19	-8
Fc1ccc(NC(=S)NNc2ncc(C(F)(F)F)cc2Cl)c(F)c1	?	-8	38	28	40	34
Cc1ccc(NC(=O)COc2ccccc2CNC(C)(C)CC(C)(C)C)cc1	52	-18	75*	31	30	-35
CC(C)c1onc(C(=O)N2CCN(C(c3ccccc3)c3ccccc3)CC2)c1[N+](=O)[O-]	0	-5	17	6	50*	5
O=C(CNC(=O)c1ccccc1F)NCCN1C(=O)S/C(=C\c2ccc3c(c2)OCO3)C1=O	-13	-2	-48	-21	-12	14
O=C(c1ccc(CNS(=O)(=O)c2ccc(F)cc2)cc1)N1CCCCCC1	nt	8	-38	-17	7	-62
C=CCOc1cccc(C(=O)N2CCCC(CCC(=O)NCc3ccccc3F)C2)c1 (stereo not drawn)	-31	9	-30	10	-8	-37
Cc1ccc(SCC(=O)N2c3ccccc3Sc3ccccc32)cc1	2	8	12	18	-6	0
CCCNC(=O)C1(C)CCN(Cc2ccc3ccccc3c2Br)C1 (stereo not drawn)	nt	-3	4	11	10	-5
CC(=O)Nc1ccc(S(=O)(=O)N(C)c2ccccc2)cc1	-3	-6	27	-2	4	1
C=CCN=C(NC#N)SCC(=O)c1cccc(OC)c1	-70	-20	-172	-93	61*	-178
C[C@H](CO)N1C[C@H](C)[C@H](CN(C)S(=O)(=O)c2ccc3ccccc3c2)OCc2cnnn2CCCC1=O	nt	12	0	-1	-13	0
Cc1ccc(N=Nc2ccc3ccccc3c2O)cc1	21	-63*	6	10	4	-7
COc1cc(NC(=O)c2ccco2)c(C(=O)OCC(=O)c2c[nH]c3ccccc23)cc1OC	-7	-11	75*	15	5	0
CCOc1ccccc1CNC(=O)C1CCCN(c2nnc(C)c3c(C)n(-c4ccccc4)nc23)C1 (stereo not drawn)	81*	3	55*	58	0	11
CCOc1ccccc1CN1CCNC(=O)C1CC(=O)NC1CCCCCCC1 (stereo not drawn)	5	-4	9	-3	2	5
Cc1nc(C(F)(F)F)ccc1C(=O)N1CCC1(C)C(=O)NS(=O)(=O)c1ccc(C#N)cc1 (stereo not drawn)	nt	5	-1	-23	-1	10
CC(=O)c1ccc(N/N=C(/C(N)=O)C2=NC(C)(C)Cc3ccccc32)cc1	5	-16	77*	29	26	31
CCCn1c(SCC(=O)Nc2ccc(S(=O)(=O)N(C)C)cc2)n[nH]c1=O	-1	1	10	-8	-1	8
